The supplement of paper PMC6555819

tested on: RXRa homodimer (NR concentration 180 nM); assay: PBM binding z-score (relative to random genomic background probes); higher = stronger binding; sequences stand for … in GC…GCGATTGACAGCGTAGAATGAAGG
Summary of the method: (§1)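 Probes were double-stranded and carried 34-nt variable regions with direct-repeat seeds, single-nucleotide variants, half-site ablations and random human genomic background sequences, printed on custom Agilent 4×180K protein-binding microarrays. Arrays were incubated 1 h with ligand-free nuclear receptor dimers in PBS pH 7.4, 2% milk, 0.02% Triton X-100, 1 mM DTT, 0.2 mg/mL BSA and 0.4 mg/ml salmon testes DNA. Antibodies against each partner (one per run) detected binding, and scanned fluorescence was regression-normalized. Binding z-scores use the random background probes as reference.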

Point of comparison: CCTTACGGGTCACTTCAGGTTATAGCATCGGAGT, PBM binding z-score 4.38. Against it:
- ATCGAAAGGTCGTGTGGTGAGTATACAGAAAGGC — higher, 4.59
- CGTCCAAGGTCATCGGAGGTCAGTGAAGACAGAT — higher, 6.83
- CCATACAGGTGAGAAGGTAACTCAGCCTCGATTA — lower, 0.539
- ATCGAAAGGTCGACGAGGTGAGTCTACACCGTTT — lower, 4.04
- CCTCGAAGGACAGAAGGTCAGAGCTGTCCGCTTT — lower, 1.76
- CCTATTAGTTGACCGTAAGGGCAACCGAAGCTCG — lower, 0.616
- TAGCCTAGGTCATGCAGGGGCCAGTATAGAAAGC — lower, 3.12
- CCTACTCGGCCATTCAGAGGTCATTGATCATATG — lower, 3.59
- CCTCGGAGGACAGAAGGTCAGAGCTGTCCGCTTT — lower, 1.89
- GCGACTGGTGCAAAGCAGGTTACCATAAGGTTGG — lower, 0.0236
- CGTCCAAGGTCAGAGAGGTCAATGAATGCCGAGT — higher, 6.58
- CCTATTAGTTGACCATAAGGGCTACCGAAGCTCG — lower, 0.214
- CAAACTAGGGCACAGAGGTCAAAGTCCGTGCGTA — higher, 5.91
- TAGCCCAGGTCATGCGGGCCAGTATAGTGTCGGC — lower, 3.45
- CCGAGTTGGTTATGGGGCATTCAGGCAACGGTGA — lower, 0.0354
- GCTACAGGGTCAAGGCCAGAGTACGCGTATTGAT — higher, 5.92
- CCTACTGGGCCATCATGTCATTGATATCAACGTT — lower, -0.104
- TCATATAGGTAAGACAGGTGAAAGTCGGCATCTA — lower, 1.02
- CCTAGTTGGTGAAGGTCACACACGCTATAGGTAC — lower, 3.65
- ATCTCTAGGTAAACATAGTTCAGTGAATGCAAAT — lower, 0.495
- TCATATAGGTAATTCAGGTGAAAGTCGGCATCTA — lower, 0.923
- CCTAGCTGGCCAGGGTCACTCAAGCATTTCGCTT — lower, 3.3
- TCATATAGGTAGAGGTGAAAGTCGAACGATATGA — lower, 1.77
- TCGAGTAGGTTAGGAGCATTCAGAATGGCGTCGA — lower, 0.0721
- ACTTACGGGGCAACGAGGTTATAGCACGCGTATA — lower, 1.73
- AGAATGAGGTTATTAAGATCTGGGAATTGCGGTC — lower, 1.77
- CCTGCTAGGCCAATGGTCAGCTAAAGCAGCTCGC — lower, -0.899
- CGTCCAAGGTCAAAGGAGGTCAGTGAAGACAGAT — higher, 6.32
- CGAACTAGGTCAGAACAGGACAGTGAGGGATGAT — lower, 1.47
- TCATATAGGTAAGGGTGAAAGTCGAACGATATGA — lower, 1.36
- CAAACTAGGTTACGAAAGGTCAAAGTCGAATGAC — higher, 6.62
- TCTAATAGTTGAAGGGCAACCGACGAGTCCGTTT — lower, 0.869
- GCTGCTAGGTCAGGTAGGTCAGCTAACGGGTACG — lower, 2.38
- CCGACTGGGGCAAAGGTTACCATACTCAGTACGA — lower, 3.67
- GATACAGGGTTAGCTAGAGGCCAGAGTATGGAAA — lower, 0.857
- GCGACTGGGGCAAAGCAGGTTACCTTAAGGTTGG — lower, 0.238
- GCGACTGGGGCATCAGCAGGTTACCATCACTTAA — lower, 0.259
- AGAATGAGGTTATTAGGATCAGGGAATTGCGGTC — lower, 1.9
- ATACCATGGTGATCGTGAGGTCGTTGATACTAAC — lower, 0.893

tested on: THRa:RXRa (NR concentration 90 nM, RXRa partner concentration 90 nM); assay: as above
Summary of the method: as §1

Point of comparison: CCTAGTTGGTGAAGGTCACACACGCTATAGGTAC, PBM binding z-score 2.89. Against it:
- ATCGAAAGGTCGTGTGGTGAGTATACAGAAAGGC — lower, 2.39
- CGTCCAAGGTCATCGGAGGTCAGTGAAGACAGAT — higher, 5.45
- CCATACAGGTGAGAAGGTAACTCAGCCTCGATTA — lower, 0.148
- ATCGAAAGGTCGACGAGGTGAGTCTACACCGTTT — higher, 3.99
- CCTCGAAGGACAGAAGGTCAGAGCTGTCCGCTTT — lower, 1.62
- CCTATTAGTTGACCGTAAGGGCAACCGAAGCTCG — lower, 2.29
- TAGCCTAGGTCATGCAGGGGCCAGTATAGAAAGC — higher, 3.29
- CCTACTCGGCCATTCAGAGGTCATTGATCATATG — higher, 3.32
- CCTCGGAGGACAGAAGGTCAGAGCTGTCCGCTTT — lower, 2.22
- GCGACTGGTGCAAAGCAGGTTACCATAAGGTTGG — lower, 1.93
- CGTCCAAGGTCAGAGAGGTCAATGAATGCCGAGT — higher, 4.53
- CCTATTAGTTGACCATAAGGGCTACCGAAGCTCG — lower, 0.318
- CAAACTAGGGCACAGAGGTCAAAGTCCGTGCGTA — higher, 3.79
- TAGCCCAGGTCATGCGGGCCAGTATAGTGTCGGC — higher, 3.85
- CCGAGTTGGTTATGGGGCATTCAGGCAACGGTGA — lower, 0.111
- GCTACAGGGTCAAGGCCAGAGTACGCGTATTGAT — higher, 3.42
- CCTACTGGGCCATCATGTCATTGATATCAACGTT — lower, 0.045
- TCATATAGGTAAGACAGGTGAAAGTCGGCATCTA — lower, 0.828
- ATCTCTAGGTAAACATAGTTCAGTGAATGCAAAT — lower, 1.07
- TCATATAGGTAATTCAGGTGAAAGTCGGCATCTA — lower, 2.52
- CCTAGCTGGCCAGGGTCACTCAAGCATTTCGCTT — lower, 2.88
- TCATATAGGTAGAGGTGAAAGTCGAACGATATGA — lower, 1.41
- TCGAGTAGGTTAGGAGCATTCAGAATGGCGTCGA — lower, -0.459
- ACTTACGGGGCAACGAGGTTATAGCACGCGTATA — lower, 2.08
- AGAATGAGGTTATTAAGATCTGGGAATTGCGGTC — lower, 1.99
- CCTGCTAGGCCAATGGTCAGCTAAAGCAGCTCGC — lower, -0.489
- CGTCCAAGGTCAAAGGAGGTCAGTGAAGACAGAT — higher, 5.42
- CGAACTAGGTCAGAACAGGACAGTGAGGGATGAT — higher, 3.57
- TCATATAGGTAAGGGTGAAAGTCGAACGATATGA — lower, 0.89
- CAAACTAGGTTACGAAAGGTCAAAGTCGAATGAC — higher, 4.48
- TCTAATAGTTGAAGGGCAACCGACGAGTCCGTTT — lower, 0.0071
- GCTGCTAGGTCAGGTAGGTCAGCTAACGGGTACG — lower, 2.78
- CCTTACGGGTCACTTCAGGTTATAGCATCGGAGT — higher, 5.04
- CCGACTGGGGCAAAGGTTACCATACTCAGTACGA — lower, 1.78
- GATACAGGGTTAGCTAGAGGCCAGAGTATGGAAA — lower, 1.23
- GCGACTGGGGCAAAGCAGGTTACCTTAAGGTTGG — higher, 3.21
- GCGACTGGGGCATCAGCAGGTTACCATCACTTAA — lower, 0.783
- AGAATGAGGTTATTAGGATCAGGGAATTGCGGTC — lower, 2.35
- ATACCATGGTGATCGTGAGGTCGTTGATACTAAC — lower, 2.48
